Compound activity deposited in PubChem BioAssay by Sanford-Burnham Center for Chemical Genomics.
In the library only some 3% were active in any assay of this set; here they are far more common.
SENP8 block-1: SENP8 protease inhibitors, primary screen, biochemical, luminescence | Sentrin-specific protease 8 (Homo sapiens), Q96LD8 | purified SENP8, Z-RLRGG-aminoluciferin cleavage | inhibition, % at 10 µM | 330,000 compounds, 1.2% hits; in the data active = inhibition above about 50%
PPC-1+TRAIL kill: compounds killing PPC-1 cancer cells with TRAIL present, primary screen, TRAIL potentiator project, ATPLite luminescence, uHTS. 220,000 compounds, 0.41% hits. AID 1443, 2008. PPC-1 cells + TRAIL, ATPLite viability luminescence. cell killing (% activity), % at 4 µM or 5 µM;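 active = cell killing above 50% in the first pass at 4 µM, then a duplicate retest at 5 µM averaging 50% or more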
SENP8 block-2: human SENP8 protease inhibitors, primary screen, biochemical, fluorescence, Nedd8 protein substrate, uHTS; Sentrin-specific protease 8 (Homo sapiens), Q96LD8; recombinant SENP8; inhibition, % at 20 µM; 360,000 compounds, 0.64% hits; AID 602440, 2012; in the data active = inhibition mostly above about 40%, no sharp cut-off; inactive = mostly below about 27%
SENP6 inh: SENP6 protease inhibitors, primary screen, biochemical, luminescence, uHTS | Recombinant SENP6 catalytic domain, aminoluciferin luminescence | inhibition, % at 10 µM | Sentrin-specific protease 6 (Homo sapiens), Q9GZR1 | 330,000 compounds, 1.8% hits;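 active = inhibition above about 50% at the single tested dose, limit read from the data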
Target sequence (Q9GZR1 628-1112 limits assumed): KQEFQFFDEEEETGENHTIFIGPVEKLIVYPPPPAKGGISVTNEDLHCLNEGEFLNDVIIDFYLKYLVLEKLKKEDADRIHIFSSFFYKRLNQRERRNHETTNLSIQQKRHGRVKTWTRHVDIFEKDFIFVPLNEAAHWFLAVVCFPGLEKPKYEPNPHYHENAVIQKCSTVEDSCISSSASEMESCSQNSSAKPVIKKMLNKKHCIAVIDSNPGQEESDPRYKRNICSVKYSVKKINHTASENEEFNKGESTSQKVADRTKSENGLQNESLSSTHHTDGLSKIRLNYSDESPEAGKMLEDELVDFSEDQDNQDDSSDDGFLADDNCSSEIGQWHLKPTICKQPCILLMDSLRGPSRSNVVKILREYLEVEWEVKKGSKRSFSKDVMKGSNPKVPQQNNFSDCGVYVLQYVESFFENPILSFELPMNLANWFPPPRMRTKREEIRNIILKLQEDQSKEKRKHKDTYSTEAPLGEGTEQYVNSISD
SENP7 block: SENP7 protease inhibitors, primary screen, biochemical, luminescence, uHTS; recombinant SENP7, Z-RLRGG-aminoluciferin luminescence, 40 min; inhibition, % at 5 µM; 330,000 compounds, 1.5% hits; AID 434973, 2010;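 active = inhibition above about 50% at the single test dose, limit read from the data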
TRAIL sens C8: viability loss with TRAIL in NB7+C8 cells, primary screen, TRAIL sensitizer project, cell-based, ATPlite luminescence | inhibition (viability loss, TRAIL sensitization), % at 10 µM | 360,000 compounds, 1% hits | AID 624354, 2012;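 active = compounds causing at least 50% loss of cell viability in the single-dose screen, relative to plate controls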
SENP8 conf: human SENP8 protease inhibitors, confirmation, biochemical, Nedd8 protein substrate, single concentration; inhibition, % at 25 µM; 1,400 compounds, 15% hits; purified SENP8, Nedd8-AMC/pro-Nedd8 cleavage fluorescence, 30 min; shares compounds with SENP8 block-2; in the data active = inhibition mostly above about 39%, no sharp cut-off; inactive = mostly below about 34%
Each line names hits and unclear results; the compound was inactive in the other large screens (follow-up assays come after a bar, where shown).

Cc1cc2ccccn2c1C(=O)c1ccncc1	none
CCNc1ccc(C(=O)OCC(=O)NC(C)c2ccccc2)cc1[N+](=O)[O-] (stereo not given)	SENP8 block-2 40 | SENP8 conf inactive
CC(C)(C)c1ccc(C(=O)NNc2cc(N3CCOCC3)nc(N3CCOCC3)n2)cc1	none
NC(=O)c1ccccc1-c1nc(-c2ccccc2)no1	none
S=C(NNc1ccc2ccccc2c1)NC1CCCCC1	none
CNc1ccc([N+](=O)[O-])cc1-c1nc2ccccc2[nH]c1=O	SENP8 block-2 42 | SENP8 conf inactive
COc1ccc(S(=O)(=O)NNC(=O)C23CC4CC(CC(C4)C2)C3)cc1[N+](=O)[O-]	none (no result: PPC-1+TRAIL kill)
O=C(CCC(=O)N1CCc2ccccc2C1)N1CCN(S(=O)(=O)c2ccccc2)CC1	SENP8 block-2 43 | SENP8 conf 64
CCC(=O)NC(=S)Nc1ccc(NC(=O)c2ccc([N+](=O)[O-])cc2Cl)cc1	SENP8 block-2 43 | SENP8 conf inactive
CC(C)N(C(=O)CSc1nn2c(=O)c(C(C)(C)C)nnc2s1)c1ccccc1	SENP8 block-2 40 | SENP8 conf inactive
COC(=O)CSc1nnc(CNS(=O)(=O)c2ccc(C)cc2)n1C	SENP8 block-2 42 | SENP8 conf inactive
COC(=O)c1nn(-c2ccc(OC)cc2)c(=O)cc1NN	SENP8 block-2 57 | SENP8 conf inactive
O=C(Nc1cccc(NC(=O)c2cccc(F)c2)n1)c1cccc(F)c1	none (no result: PPC-1+TRAIL kill)
Cc1cc(=O)n2nc(N3CCCC(C(=O)NCCCN4C(C)CCCC4C)C3)sc2n1 (stereo not given)	none (no result: SENP8 block-1, PPC-1+TRAIL kill, SENP6 inh, SENP7 block)
Cc1cc(Br)ccc1-n1[nH]c(C)c(C=Nc2cccc3nsnc23)c1=O	SENP8 block-2 54 | SENP8 conf inactive
CC(NC(=O)Nc1ccc(O)cc1)(C(F)(F)F)C(F)(F)F	SENP8 block-2 78 | SENP8 conf inactive
CC(=O)N(c1ccccc1C)c1ccccc1C	none (no result: SENP8 block-1, PPC-1+TRAIL kill, SENP6 inh, SENP7 block)
CCOc1ccc(C)cc1S(=O)(=O)Nc1ccc(Cl)cn1	none
Cc1cccc(N2C(=O)/C(=C\c3ccc(C(=O)O)cc3)c3ccccc3C2=O)c1	SENP8 block-2 43 | SENP8 conf inactive
O=C(NCCNc1ccc([N+](=O)[O-])cc1C(F)(F)F)c1ccccc1F	SENP8 block-2 44 | SENP8 conf inactive
COn1c(SCC(N)=O)nc2ccccc2c1=O	none
O=C(CNC1CCN(Cc2ccccc2)CC1)Nc1ccc(S(=O)(=O)N2CCCCC2)cc1	SENP8 block-2 43 | SENP8 conf inactive
C/C(=N\Nc1nc2ccccc2[nH]1)c1ccc([N+](=O)[O-])cc1	SENP8 block-2 54 | SENP8 conf inactive
CCc1ccccc1N1C(=O)C2CC(C)=C(C)CC2C1=O (stereo not given)	SENP8 block-2 41 | SENP8 conf inactive
CC1Cc2ccccc2N1C(=O)COC(=O)c1ccc([N+](=O)[O-])o1 (stereo not given)	SENP8 block-2 42 (no result: PPC-1+TRAIL kill) | SENP8 conf 80
O=C(c1ccc([N+](=O)[O-])o1)N1CCN(Cc2ccccc2)CC1	SENP8 block-2 42 (no result: PPC-1+TRAIL kill) | SENP8 conf inactive
CC(=O)Nc1ccc(S(=O)(=O)N2CCC(N3CCCCCC3)CC2)cc1	none (no result: PPC-1+TRAIL kill)
O=C(/C(=C(\[O-])c1ccccc1)[n+]1ccc2ccccc2c1)c1ccc(Cl)cc1	SENP8 block-2 46 | SENP8 conf 62
O=C(O)c1cccc(C(=O)O)c1	SENP8 block-2 45 (no result: PPC-1+TRAIL kill) | SENP8 conf inactive
CO[C@H]1CN(C)C(=O)c2cc(NC(=O)C3CCCC3)ccc2OC[C@@H](C)NC[C@H]1C	none (no result: SENP8 block-1, PPC-1+TRAIL kill, SENP6 inh, SENP7 block)
